High-throughput results (PubChem BioAssay)
SW480 rereplic – DNA re-replication induction in SW480 cells. SW480 DNA re-replication, Hoechst DNA content imaging, 48 h. Potency, µM (top dose mostly 46.1 µM), for the others: top-dose re-replication activation, usual class: activators. 340,000 tested, 1.8% active. AID 624297; also: % of control where 0% means no effect; nearly all actives have a fitted effect of over 55% in size
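First, 250 cells per well were seeded. Next, compound or vehicle (23 nL) was pinned in, plates sat 48 hr at 37 C. Finally Hoechst was added for 40 min before fluorescence scanning.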
KB-3-1 tox – KB-3-1 parental cell cytotoxicity. KB-3-1 viability, CellTiter-Glo ATP luminescence, 72 h. AID 1347075. 400,000 tested, 1.4% active. Potency, µM (titrated, usually from 46.1 µM), most hits filed as cytotoxic; also: % is scaled to controls: 0 for no effect and ±100 for the full control effect; nearly all actives have a fitted effect of over 60% in size
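72 h, 37 °C compound treatment of KB-3-1 parental cells; CellTiter-Glo added, 10 min, luminescence read. Data corrected against DMSO-only plates and normalized before curve fitting.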
KB-V1 MDR tox – KB-V1 MDR subline cytotoxicity. 400,000 tested, 3.4% active. Potency, µM (series often up to 46.1 µM), hits mostly cytotoxic. KB-V1 MDR cells viability, CellTiter-Glo, 72 h; also: % is scaled to controls: 0 for no effect and ±100 for the full control effect; nearly all actives have a fitted effect of over 60% in size
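Readout: CellTiter-Glo luminescence, 10 min after addition. Cells: KB-V1 MDR subline, 72 h at 37 degrees C with compound. Analysis: corrected, normalized data fitted to concentration-effect curves.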
ELG1 repair inh – inhibitors of ELG1-dependent DNA repair in HEK293T cells | HEK293T ELG1-luciferase reporter, luminescence, 16 h; DNA damage induced by 5-fluorouridine | Potency, µM (titrated, usually from 46.1 µM), for inactives: top-dose activity change, negative = inhibition, actives largely listed as inhibitors | 330,000 tested, 2.3% active | AID 504467; also: % is scaled to controls: 0 for no effect and ±100 for the full control effect; nearly all actives have a fitted effect of over 55% in size
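In this reporter screen, reduction of luminescence relative to DMSO vehicle indicated activity. Compounds and 5-fluorouridine were added together to 2,000 cells per well, incubated for 16 hr at 37 °C, then developed with ONE-Glo.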
MCF10A rereplic – inducers of DNA re-replication in MCF 10A breast cells; 350,000 tested, 2.9% active; Potency, µM (series often up to 46.1 µM), without a hit: at the top dose activity, positive = re-replication, hits mostly activators; MCF 10A DNA re-replication, Hoechst nuclear intensity, 48 h; AID 624296; also: % of control where 0% means no effect; nearly all actives have a fitted effect of over 50% in size
Active calls of the source: *; i = inactive; ? = inconclusive; / = not tested or not shown; ! = a repeat was not active; [ ] = another dose, or the depositor's remark. An excerpt weighted towards active compounds, which were near 8.2% of everything screened. Calls follow the shape of the dose curve; as a rule, active = well fitted curve in the direction sought with a large enough effect; inconclusive = small, poorly fitted or top-dose-only effect, or another doubt; inactive = no such curve, though single readings can be large; an effect the other way counts as inactive or inconclusive. Potency is read from the fitted curve at half-maximal effect.

SMILES	SW480 rereplic	KB-3-1 tox	KB-V1 MDR tox	ELG1 repair inh	MCF10A rereplic
COc1cc(C(=O)c2cocc2C(=O)c2ccc3c(c2)OCO3)cc(OC)c1OC	1.8µM*	?	1.2µM*	?	?
CCOC(=O)c1cnc2cc(C(F)(F)F)ccc2c1Nc1ccc(F)cc1F	/	i	i	/	/
ON=C(CCc1ccccc1)c1ccccc1	1%	i	i	/	16%
CC1=CC(C)(C)Nc2ccc(OC(=O)CN3C(=O)c4cccc5cccc(c45)C3=O)cc21	?	i	i	-1%	15µM*
C=CCOc1ccc(C2/C(=C(\O)c3ccc4c(c3)CC(C)O4)C(=O)C(=O)N2CCN2CCOCC2)cc1OCC (centres undefined)	1%	i	i	3%	0%
Cc1cc(NC(=O)c2cnn3c(C(F)F)cc(-c4ccccc4)nc23)no1	-16%	i	i	8.2µM*	?
CCN1CCc2nc3sc(C(=O)Nc4cccc(Cl)c4C)c(N)c3cc2C1	/	16µM*	6.5µM*	/	/
Cc1ccc(C(=O)CSc2nsc(C)c2C#N)cc1	-2%	i	i	?	-2%
O=C(NCC1CCCO1)c1cc2ccccc2nc1Cl (centres undefined)	-45%	i	i	?	0.73µM*
Cn1c(C(=O)OCC(=O)NCc2ccc(F)cc2)cc2occc21	-1%	i	i	?	2.9µM*
Cc1ccc(C(=O)N(CC(=O)Nc2sc(C)c(C)c2C(N)=O)C2CCCC2)cc1	13%	i	?	?	?
Cc1nc([N+](=O)[O-])c(Sc2nc3ccccc3n2C)n1Cc1ccccc1	?	i	i	?	15µM*
Cc1ccc(NS(=O)(=O)c2ccc(C(=O)N3CCN(c4ncccn4)CC3)cc2)cc1	3%	?	?	5.8µM*	-7%
CCOc1ncccc1C(=O)NCc1ccc(C)cc1	-82%	i	18µM*	9%	?
C/C(=N/NC(=O)c1ccncc1)c1cc2ccc(O)cc2oc1=O	61%	i	i	-2%	?
COc1ccc(CCSc2n[nH]c(C(C)C)n2)cc1	/	i	?	/	/
CCOc1c(OC(C)=O)ccc(/C=C/c2ccc3cccc(OC(C)=O)c3n2)c1[N+](=O)[O-]	?	?	12µM*	?	?
O=C(Nc1ccc(S(=O)(=O)N2CCCCC2c2cccnc2)cc1)c1ccc(Br)cc1 (centres undefined)	/	?	12µM*	/	/
C#C[C@]1(OC(C)=O)CC[C@H]2[C@@H]3CCC4=C[C@@H](OC(C)=O)CC[C@@H]4[C@H]3CC[C@@]21C	21%	/	/	/	11%
NC(=O)c1ccsc1NC(=O)COC(=O)/C=C/c1ccccc1	-11%	i	i	?	-3%
CCCCNC(=O)C(CC)Sc1nc2sc(C(=O)OC)c(C)c2c(=O)n1N (centres undefined)	?	i	4.6µM*	?	5%
COc1cc2nc(N3CCCN(C)CC3)nc(Nc3ccncc3)c2cc1OC	/	13µM*	i	/	/
Cc1ccc(F)cc1C(=O)N1CCCC(c2cc(C(=O)NCc3ccccc3)no2)C1 (centres undefined)	/	i	?	/	/
CCOc1ccc(/C=C/C2=Cc3c(sc(NC(=O)CSc4n[nH]c(N)n4)c3C#N)C(C)(C)C2)cc1	16µM*	16µM*	?	?	6.5µM*
COc1cccc(NC(=O)CSc2ccc(-c3sc(C)nc3C)nn2)c1	0%	i	?	21µM*	15%
SMILES	SW480 rereplic	KB-3-1 tox	KB-V1 MDR tox	ELG1 repair inh	MCF10A rereplic
Cc1ccc(-n2nc3c(N4CCC(C(=O)NCc5ccccc5C)CC4)nnc(C)c3c2C)cc1	118%	?	?	-7%	?
O=C(CC[C@H]1O[C@@H](n2cnc3c(NC(=O)c4ccccc4)ncnc32)[C@H](O)[C@@H]1O)NCC1CCN(Cc2ccccc2)CC1	/	i	i	/	/
CC(=O)Nc1cc2c(cc1NC(=O)Cn1nc(-c3ccc(F)cc3)ccc1=O)OCCO2	-2%	i	i	3%	13%
COC(=O)c1c(NC(=O)/C(C#N)=C/c2ccccc2)sc2c1CCC2	/	i	i	/	/
CC(CSc1nc2ccccc2s1)Cn1c(N2CCCC2)nc2c1c(=O)[nH]c(=O)n2C (centres undefined)	0%	i	i	15µM*	15%
CCN(CC)C(=O)CSc1nc2cc3c(cc2c(=O)n1CCCCCC(=O)NCc1ccc(OC)cc1)OCO3	16%	i	?	-32%	18µM*
Cn1nc([N+](=O)[O-])nc1Oc1ccccc1	-3%	i	?	6%	-16%
C/C(=N/NC(N)=S)c1cc2ccc(O)cc2oc1=O	?	i	i	-11%	18µM*
CCCCNc1c(-c2ccc(OC)c(SC3CCCCC3)c2)nc2cc(C)ccn12	24%	?	?	?	?
Cc1cc2nn(-c3ccc(F)cc3)nc2cc1NC(=O)c1cccc([N+](=O)[O-])c1C	/	i	i	/	/
Cc1cccc(NC(=O)CN2C(=O)N/C(=C\c3ccc(-c4cccc(C(=O)O)c4)o3)C2=O)c1	18µM*	i	i	7%	16µM*
COc1ccccc1NC(=O)CSc1nccn1Cc1ccc(F)cc1	-2%	i	i	8%	-1%
CN(C)CCC=C1c2ccccc2C=Cc2ccccc21	?	i	?	-4%	1%
O=C1Nc2ccccc2CCC1Sc1nnc(-c2ccc(Cl)cc2)s1 (centres undefined)	6%	21µM*	18µM*	?	17%
Cc1ccc(NC(=O)Cn2c(-c3ccc(F)cc3)cnc2SCC(=O)Nc2c(C)cccc2C)cc1	?	i	i	?	4.6µM*
CN(C)Cc1c(OC(=O)c2ccc(N)cc2)ccc2ccccc12	-7%	i	i	/	10%
CCN(CC)C(=O)CSc1nnc2c3ccccc3n(C)c2n1	-4%	i	i	-1%	0%
COc1ccccc1CC(=O)Nc1ccc2nc(Nc3cccc(Cl)c3)cc(C)c2c1	/	i	i	/	/
Cc1ccc(SC[C@H](Cc2ccccc2)N2CC[C@@H](C(C)(C)C)CCC2=O)cc1	/	i	?	/	/
C[C@H](CO)N1C[C@H](C)[C@@H](CN(C)C(=O)Nc2ccc3c(c2)OCO3)Oc2c(NC(=O)Nc3ccc(C(F)(F)F)cc3)cccc2C1=O	5%	i	?	10µM*	-18%
CCOC(=O)c1c(-c2ccc(C)cc2)csc1NC(=O)CCSc1nnc2ccccn12	-2%	i	16µM*	?	?
COc1ccc(NS(=O)(=O)c2ccc3oc(SC4CCOC4=O)nc3c2)cc1 (centres undefined)	?	i	i	17%	2.9µM*
COc1cc(/C=C(/C#N)c2nc3ccccc3[nH]2)ccc1OCC(=O)Nc1ccccc1C	27%	?	1.8µM*	6%	18µM*
